Counter-ions that a name gives are not always drawn.
Test system: A431
Test: whole-cell filipin (free cholesterol) integrated intensity, Z-score; higher = more cholesterol staining
Details: compound concentration in added solution (µM; 5 µl added to 20 µl cells): 10; 18 h
Summary of the method: (§1)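 HeLa MZ or A431 cells were plated at 3,500 per well in 20 µl over 5 µl of 10 µM compound solution in duplicate 384-well imaging plates and fixed in 4% PFA after 18 h. Staining used the 6C4 anti-LBPA antibody, filipin, propidium iodide and CellTracker green, with four 20× images captured per well. MetaXpress segmentation measured integrated LBPA or filipin intensity per cell, across the whole cell or inside LBPA endosomes, and AcuityXpress normalised these into Z-scores.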

| Structure (SMILES) | whole-cell filipin (z-score) |
| --- | --- |
| C[N+](C)(C)CCCCCCCCCC[N+](C)(C)C [Decamethonium bromide] | 0.0371 |
| CC(C)c1c(CN(C)C(C)Cc2ccccc2)n(C)n(-c2ccccc2)c1=O (stereo not given) [Famprofazone] | -0.228 |
| C[C@]12Cc3c[nH]nc3C[C@@H]1CC[C@@H]1[C@@H]2CC[C@@]2(C)[C@H]1CC[C@]2(C)O [Stanozolol] | 0.353 |
| c1ccc2c(c1)OCC(C1=NCCN1)O2 (stereo not given) [Idazoxan hydrochloride] | -0.115 |
| NCCc1c[nH]c2ccc(O)cc12 [Serotonin hydrochloride] | -1.04 |
| CC[N+]1(C)CCCC(OC(=O)C(O)(c2ccccc2)c2ccccc2)C1 (stereo not given) [Pipenzolate bromide] | -0.135 |
| O=C(CCCN1CCC(n2c(=O)[nH]c3ccccc32)CC1)c1ccc(F)cc1 [Benperidol] | 2.2 |
| CC(C)C[C@H]1C(=O)N2CCC[C@H]2[C@]2(O)O[C@](NC(=O)[C@@H]3C=C4c5cccc6[nH]c(Br)c(c56)C[C@H]4N(C)C3)(C(C)C)C(=O)N12 [Bromocryptine mesylate] | 1.54 |
| CC(C)CC(N(C)C)C1(c2ccc(Cl)cc2)CCC1 (stereo not given) [Sibutramine HCl] | -0.397 |
| CNC(=O)Oc1ccc2c(c1)[C@]1(C)CCN(C)[C@@H]1N2C [Eserine sulfate, physostigmine sulfate] | -0.783 |
| CN1[C@@H]2CC[C@H]1C[C@@H](OC1c3ccccc3CCc3ccccc31)C2 [Deptropine citrate] | 1.8 |
| O=[N+]([O-])c1cc([As](=O)(O)O)ccc1O [Roxarsone] | 0.39 |
| O=c1[nH]c2ccccc2n1CCCN1CCC(n2c(=O)[nH]c3cc(Cl)ccc32)CC1 [Domperidone] | 2.16 |
| Cc1cccc(C)c1NC1=NCCCS1 [Xylazine] | -0.691 |
| Cc1cc(C(C#N)c2ccc(Cl)cc2)c(Cl)cc1NC(=O)c1cc(I)cc(I)c1O (stereo not given) [Closantel] | -0.93 |
| C=C(C)[C@@H]1[C@H]2OC(=O)[C@@H]1[C@]1(O)C[C@H]3O[C@]34C(=O)O[C@H]2[C@]14C [Picrotoxinin] | -0.718 |
| C[N+]1(C)[C@@H]2CC[C@H]1C[C@@H](OC(=O)C(CO)c1ccccc1)C2 (stereo not given in full) [Methylatropine nitrate] | -0.241 |
| Oc1ccc2c3c1O[C@H]1[C@@H](O)CC[C@@]4(O)[C@@H](C2)N(CC2CCC2)CC[C@]314 [Nalbuphine hydrochloride] | -0.797 |

| Structure (SMILES) | whole-cell filipin (z-score) |
| --- | --- |
| C[N+]12CCC(CC1)C(OC(=O)C(O)(c1ccccc1)c1ccccc1)C2 (stereo not given) [Clidinium bromide] | -0.441 |
| C#CCN(C)[C@H](C)Cc1ccccc1 [Selegiline hydrochloride] | -0.708 |
| NC(=O)C[S+]([O-])C(c1ccccc1)c1ccccc1 (stereo not given) [Modafinil] | -0.743 |
| CCN(CC)C(C)C(=O)c1ccccc1 (stereo not given) [Amfepramone hydrochloride] | -0.82 |
| CCC1(CC)C(=O)C=CNC1=O [Pyrithyldione] | -0.51 |
| CCCC(C)(COC(N)=O)COC(=O)NC(C)C (stereo not given) [Carisoprodol] | -0.863 |
| C[C@@H]1CN([C@H]2CC[C@](C#N)(c3ccc(F)cc3)CC2)CC[C@]1(C(=O)O)c1ccccc1 [Levocabastine hydrochloride] | -0.194 |
| CC(C)(N)Cc1ccccc1 [Phentermine hydrochloride] | 0.392 |
| C(#CCN1CCCC1)CN1CCCC1 [Tremorine dihydrochloride] | -0.922 |
| Clc1ccc(C(OCCN2CCCCC2)c2ccccc2)cc1 (stereo not given) [Cloperastine hydrochloride] | 1.35 |
| NCCC(O)C(=O)NC1CC(N)C(OC2OC(CN)C(O)[C@H](O)[C@@H]2N)[C@H](OC2O[C@H](CO)[C@@H](O)[C@@H]2O)[C@@H]1O (stereo not given in full) [Butirosin disulfate salt] | -0.257 |
| O=c1[nH]oc2c1CCNC2 [THIP Hydrochloride] | -0.151 |
| CC(=O)NC1CCSC1=O (racemic) [N-Acetyl-DL-homocysteine Thiolactone] | -0.462 |
| C[N+]1(C)CCCC(OC(=O)C(O)(c2ccccc2)c2ccccc2)C1 (stereo not given) [Mepenzolate bromide] | -0.409 |
| CCCC(C)C1(CC)C(=O)NC(=O)NC1=O (stereo not given) [Pentobarbital] | -0.881 |
| C[C@]12CC[C@@H](O)C[C@@H]1CC[C@@H]1[C@@H]2CC[C@]2(C)C(=O)CC[C@@H]12 [Androsterone] | -0.613 |
| CCC1(C)CC(=O)NC(=O)C1 [Bemegride] | -0.832 |

Test system: HeLa MZ
Test: as above
Details: compound concentration in added solution (µM; 5 µl added to 20 µl cells): 10; 18 h
Summary of the method: as §1

| Structure (SMILES) | whole-cell filipin (z-score) |
| --- | --- |
| C[N+](C)(C)CCCCCCCCCC[N+](C)(C)C [Decamethonium bromide] | 0.872 |
| CC(C)c1c(CN(C)C(C)Cc2ccccc2)n(C)n(-c2ccccc2)c1=O (stereo not given) [Famprofazone] | -0.336 |
| C[C@]12Cc3c[nH]nc3C[C@@H]1CC[C@@H]1[C@@H]2CC[C@@]2(C)[C@H]1CC[C@]2(C)O [Stanozolol] | -0.167 |
| c1ccc2c(c1)OCC(C1=NCCN1)O2 (stereo not given) [Idazoxan hydrochloride] | -0.982 |
| NCCc1c[nH]c2ccc(O)cc12 [Serotonin hydrochloride] | -1.21 |
| CC[N+]1(C)CCCC(OC(=O)C(O)(c2ccccc2)c2ccccc2)C1 (stereo not given) [Pipenzolate bromide] | 0.198 |
| O=C(CCCN1CCC(n2c(=O)[nH]c3ccccc32)CC1)c1ccc(F)cc1 [Benperidol] | 1.83 |
| CC(C)C[C@H]1C(=O)N2CCC[C@H]2[C@]2(O)O[C@](NC(=O)[C@@H]3C=C4c5cccc6[nH]c(Br)c(c56)C[C@H]4N(C)C3)(C(C)C)C(=O)N12 [Bromocryptine mesylate] | 0.742 |
| CC(C)CC(N(C)C)C1(c2ccc(Cl)cc2)CCC1 (stereo not given) [Sibutramine HCl] | -0.373 |
| CNC(=O)Oc1ccc2c(c1)[C@]1(C)CCN(C)[C@@H]1N2C [Eserine sulfate, physostigmine sulfate] | -0.229 |
| CN1[C@@H]2CC[C@H]1C[C@@H](OC1c3ccccc3CCc3ccccc31)C2 [Deptropine citrate] | -0.333 |
| O=[N+]([O-])c1cc([As](=O)(O)O)ccc1O [Roxarsone] | 0.562 |
| O=c1[nH]c2ccccc2n1CCCN1CCC(n2c(=O)[nH]c3cc(Cl)ccc32)CC1 [Domperidone] | 2.38 |
| Cc1cccc(C)c1NC1=NCCCS1 [Xylazine] | -0.725 |
| Cc1cc(C(C#N)c2ccc(Cl)cc2)c(Cl)cc1NC(=O)c1cc(I)cc(I)c1O (stereo not given) [Closantel] | -0.632 |
| C=C(C)[C@@H]1[C@H]2OC(=O)[C@@H]1[C@]1(O)C[C@H]3O[C@]34C(=O)O[C@H]2[C@]14C [Picrotoxinin] | -0.469 |
| C[N+]1(C)[C@@H]2CC[C@H]1C[C@@H](OC(=O)C(CO)c1ccccc1)C2 (stereo not given in full) [Methylatropine nitrate] | 0.542 |
| Oc1ccc2c3c1O[C@H]1[C@@H](O)CC[C@@]4(O)[C@@H](C2)N(CC2CCC2)CC[C@]314 [Nalbuphine hydrochloride] | -0.749 |

| Structure (SMILES) | whole-cell filipin (z-score) |
| --- | --- |
| C[N+]12CCC(CC1)C(OC(=O)C(O)(c1ccccc1)c1ccccc1)C2 (stereo not given) [Clidinium bromide] | -0.644 |
| C#CCN(C)[C@H](C)Cc1ccccc1 [Selegiline hydrochloride] | -0.332 |
| NC(=O)C[S+]([O-])C(c1ccccc1)c1ccccc1 (stereo not given) [Modafinil] | -0.382 |
| CCN(CC)C(C)C(=O)c1ccccc1 (stereo not given) [Amfepramone hydrochloride] | -0.758 |
| CCC1(CC)C(=O)C=CNC1=O [Pyrithyldione] | -0.44 |
| CCCC(C)(COC(N)=O)COC(=O)NC(C)C (stereo not given) [Carisoprodol] | -0.798 |
| C[C@@H]1CN([C@H]2CC[C@](C#N)(c3ccc(F)cc3)CC2)CC[C@]1(C(=O)O)c1ccccc1 [Levocabastine hydrochloride] | -0.189 |
| CC(C)(N)Cc1ccccc1 [Phentermine hydrochloride] | 0.563 |
| C(#CCN1CCCC1)CN1CCCC1 [Tremorine dihydrochloride] | -0.198 |
| Clc1ccc(C(OCCN2CCCCC2)c2ccccc2)cc1 (stereo not given) [Cloperastine hydrochloride] | -0.495 |
| NCCC(O)C(=O)NC1CC(N)C(OC2OC(CN)C(O)[C@H](O)[C@@H]2N)[C@H](OC2O[C@H](CO)[C@@H](O)[C@@H]2O)[C@@H]1O (stereo not given in full) [Butirosin disulfate salt] | 0.609 |
| O=c1[nH]oc2c1CCNC2 [THIP Hydrochloride] | -1.07 |
| CC(=O)NC1CCSC1=O (racemic) [N-Acetyl-DL-homocysteine Thiolactone] | -0.0159 |
| C[N+]1(C)CCCC(OC(=O)C(O)(c2ccccc2)c2ccccc2)C1 (stereo not given) [Mepenzolate bromide] | -0.0861 |
| CCCC(C)C1(CC)C(=O)NC(=O)NC1=O (stereo not given) [Pentobarbital] | -0.632 |
| C[C@]12CC[C@@H](O)C[C@@H]1CC[C@@H]1[C@@H]2CC[C@]2(C)C(=O)CC[C@@H]12 [Androsterone] | -0.395 |
| CCC1(C)CC(=O)NC(=O)C1 [Bemegride] | -0.492 |

Source: the supplement of paper PMC6607015
